# Source: PubChem BioAssay (several laboratories)
# TIM10 inh = TIM10 yeast growth inhibition. S. cerevisiae TIM10 strain growth, BacTiter-Glo luminescence, 24 h. inhibition, % at 10 µM. 330,000 tested, 1.4% active. AID 463195;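 active means inhibition of 40% or more at the single tested concentration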;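 further: wild-type TIM10 isogenic control strain grown at permissive 25 °C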
# PfHsp90 set2 = reduces growth (ATP signal) of yeast expressing P. falciparum Hsp90 | S. cerevisiae expressing PfHsp90, BacTiter-Glo ATP, 48 h; yeast lacking PDR1 and PDR3 efflux regulators | inhibition, % at 9.4 µM | 310,000 tested, 0.32% active;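 active means every replicate shows inhibition above about 80%, whatever the replicate mean, limit read from the data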;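 further: 0% = DMSO neutral controls and 100% = 20 µM radicicol positive controls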
# tim23-1 inh = growth inhibitors of tim23-1 mutant yeast; inhibition, % at 20 µM; S. cerevisiae tim23-1 growth, BacTiter-Glo luminescence, 24 h; 330,000 tested, 1.3% active;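 active means growth inhibition of the mutant yeast at or above 50%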;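 further: temperature-sensitive mutant grown at 25 °C; plate controls were DMSO-treated mutant yeast for no effect and medium wells lacking yeast for full effect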
# tim10-1 inh = inhibits growth of tim10-1 mutant yeast. S. cerevisiae tim10-1 ts strain growth, BacTiter-Glo, 24 h. inhibition, % at 20 µM. AID 463190. 330,000 tested, 2.2% active;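 active means inhibition of at least 40%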;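 further: mutant grown at 25 °C; 0% = DMSO wells with yeast and 100% = wells holding no yeast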
# NALP3 yeast inh = blocks the NALP3 inflammasome reconstituted in yeast; Yeast reconstituted NLRP3/ASC/caspase-1, beta-gal luminescence, 24 h; inhibition, % at 10 µM; 330,000 tested, 0.39% active; AID 2825;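 active means inhibition of 50% or more; inactive means inhibition below 50%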;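 further: plate controls were induced DMSO wells for no effect and uninduced yeast grown without galactose for full effect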
# tim10-1 confirm = confirmation of tim10-1 mutant yeast growth inhibitors; shares compounds with tim10-1 inh; S. cerevisiae tim10-1 ts strain growth, BacTiter-Glo, 24 h; inhibition, % at 20 µM; 7,400 tested, 56% active; AID 463213;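 active means inhibition of yeast growth at or above a set limit in either of two repeat tests at 20 µM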;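 further: tim10-1 mutant grown at permissive 25 °C to find synthetic lethal compounds; 0% = DMSO yeast wells and 100% = medium wells without yeast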
# TIM10 conf = confirmation of TIM10 yeast growth inhibitors. shares compounds with TIM10 inh. S. cerevisiae tim10 strain growth, BacTiter-Glo luminescence, 24 h. inhibition, % at 10 µM. 4,600 tested, 63% active. AID 463215;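 active means inhibition of yeast growth at or above a set limit in either of two replicates at 10 µM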;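 further: this counterscreen used the strain with wild-type TIM10; 0% = yeast with DMSO and 100% = medium wells lacking yeast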
# tim23-1 confirm = tim23-1 yeast growth inhibition, confirmed; AID 463218; shares compounds with tim23-1 inh; S. cerevisiae tim23-1 growth, BacTiter-Glo luminescence, 24 h; inhibition, % at 20 µM; 4,400 tested, 83% active;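 active means inhibition above about 39% in either of two replicate wells at 20 µM, limit read from the data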;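 further: temperature-sensitive tim23-1 mutant grown at 25 °C; 0% = DMSO wells with yeast and 100% = medium wells without yeast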
# Numbers without * were called inactive; / = no result shown. Only some compounds are listed: those with a hit (about 3.7% of all), similar ones and a draw of the others.
SMILES,TIM10 inh,PfHsp90 set2,tim23-1 inh,tim10-1 inh,NALP3 yeast inh,tim10-1 confirm,tim23-1 confirm,others
CC1CCc2sc3nc(NCc4ccco4)n4ncnc4c3c2C1 (stereo unspecified),18,-2,51*,41*,3,35*,56*,
Cc1ccc(-c2cc(-c3cccc(F)c3)n[nH]2)c(O)c1,48*,6,59*,58*,25,51*,21,TIM10 conf=-5
COc1ccc2cc(-c3ccccc3F)ncc2c1,17,9,39,15,31,/,/,
COC(=O)/C(=C1/Oc2cc(C)oc(=O)c2S1)C(F)(F)F,41*,-13,62*,57*,46,39*,69*,TIM10 conf=41*
O=C(Nc1cccc([N+](=O)[O-])c1)c1ccccc1,12,-64,25,-33,26,/,/,
CC(=O)C1=C(O)C(=O)N(c2cccnc2)C1c1ccc(Cl)cc1 (stereo unspecified),3,8,-2,8,20,/,/,
CCn1c(CNc2ccc(Cl)cc2)nnc1SCCN1CCCCC1,-15,-1,9,-5,-8,/,/,
COc1ccc(N2CCN(C(=O)Cn3cncn3)CC2)cc1,-22,5,1,3,0,/,/,
Cc1ccc(NC(=S)NC(=O)C2CC2)cc1Cl,30,-2,61*,49*,38,14,49*,
CS(=O)(=O)c1ccc(Cl)c(NC(=O)Cc2ccsc2)c1,-18,3,-4,1,6,/,/,
O=C(COC(=O)c1ccc([N+](=O)[O-])s1)c1ccc[nH]1,79*,-22,64*,63*,36,71*,58*,TIM10 conf=84*
COc1cccc(C(=O)NN2C(=O)C3C4C=CC(O4)C3C2=O)c1 (stereo unspecified),-10,5,12,22,4,/,/,
CCCCCCNS(=O)(=O)c1ccc(Cl)s1,-1,/,56*,43*,32,26,47*,
Cc1nc2c(C)cccn2c1/C(O)=C1\C(=O)C(=O)N(CCN(C)C)C1c1ccco1 (stereo unspecified),4,1,1,-6,-6,/,/,
C=CCSC1=Nc2sccc2C2=NC(=O)CN12,8,-15,11,8,12,/,/,
COc1ccc(C(=O)O/N=C(\N)c2cccc(C)c2)cc1OC,46*,4,53*,51*,13,52*,71*,TIM10 conf=54*
COc1ccc(OC)c(C2C(C#N)=C(N)Oc3c2c(C)nn3-c2cccc(Cl)c2)c1 (stereo unspecified),44*,/,51*,46*,1,29,50*,TIM10 conf=15
COc1ccc2c(c1)/C(=C/c1cc(OC)c(OC)c(OC)c1)C(=O)N2,/,-7,/,/,/,/,/,
COc1ccc(-c2csc(NC3OC(=O)c4c3ccc(OC)c4OC)n2)cc1OC (stereo unspecified),-4,8,0,-8,26,/,/,
COc1ccc(S(=O)(=O)N2CCCCCC2)cc1C(=O)OCC(=O)NC1CCS(=O)(=O)C1 (stereo unspecified),1,9,-11,-7,14,/,/,
COc1ccc(N2CCN(Cc3nc(-c4ccc(Cl)cc4Cl)no3)CC2)cc1,40,-16,20,33,12,/,/,
O=S(=O)(c1cccc(-c2nc3ccccc3s2)c1)N1CCOCC1,43*,/,53*,41*,-40,40*,40*,TIM10 conf=30*
COC(=O)C1=C(C)NC(=S)NC1c1ccc(-c2cccc(Cl)c2)o1 (stereo unspecified),53*,17,52*,50*,12,39*,49*,TIM10 conf=1
Cc1ncc(CN2CCC(C(=O)Nc3ccc(Oc4cccnc4)cc3)CC2)cn1,-1,12,4,8,9,/,/,
Cc1ccc(OCc2cc(C(=O)NCc3cnn(-c4cccc(F)c4)c3)no2)cn1,22,-15,62*,44*,22,-8,60*,
CNc1ccc(S(=O)(=O)NCC(=O)OC(C)C(=O)N(C)Cc2ccccc2)cc1[N+](=O)[O-] (stereo unspecified),1,-15,7,-3,22,/,/,
